# From PubChem BioAssay AID651718 (The Scripps Research Institute Molecular Screening Center, 2012)
# Among all 360,000 compounds or so, about 2,700 (0.75%) were called active. The entries come from a sample that favours actives as a whole. Unmarked numbers belong to inactive results. Rule as the data show it: active = inhibition above about 4.5%; inactive = the rest.
# Test system: Methionine sulfoxide reductase A (Bos taurus)
# Assay: bovine MsrA enzyme inhibitors, primary screen, biochemical, absorbance, HTS (AID 651718);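 also: 0% = vehicle wells with enzyme and 100% = reference inhibitor wells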
# Settings: purified bovine MsrA, absorbance read-out; at 15.5 µM; hits give high values
row,Structure (SMILES),inhibition
1,O=S1(=O)c2ccc(Br)cc2-n2nncc2CN1Cc1cccc(Cl)c1,0.62%
2,COc1ccc(OC)c(C2C3=C(N=c4s/c(=C\c5cccc(O)c5)c(=O)n42)c2ccccc2CC3)c1 (stereo not drawn),5.07% (active)
3,CCOC(=O)C1=CCC2C(=O)N(Cc3ccccc3)C(=O)C12 (stereo not drawn),-0.57%
4,CCc1nnc(NC(=O)[C@@H](NC(=O)c2cccc(C)c2)C(C)C)s1,0.82%
5,NC(=S)N/N=C/c1ccc([N+](=O)[O-])cc1,5.41% (active)
6,CCc1ccc(Oc2coc3cc(OC(=O)c4cc5ccccc5oc4=O)ccc3c2=O)cc1,1.04%
7,CCOC(=O)/C=C/c1ccccc1O,1.24%
8,CC1(C)CC(=O)C=C(c2ccc3ncccc3c2)C1,0.6%
9,O=C(N/N=C\c1ccc(-c2ccc(Cl)c(Cl)c2)o1)C(=O)N1CCCC1,-0.58%
10,CCCC(=O)N1CCC1(C)C(=O)NS(=O)(=O)c1ccc(Cl)cc1 (stereo not drawn),-0.68%
11,COC(=O)/C(C#N)=C/c1occc1C,5.68% (active)
12,Cc1ccc(/C=N/NC(=O)Cn2nc(C)c(Br)c2C)o1,1.58%
13,Cc1ccc(OCCCC(=O)Nc2ccc(N3CCOCC3)cc2)cc1,-1.28%
14,CCCCOC(=O)CCCc1ccc([N+](=O)[O-])cc1[N+](=O)[O-],4.36%
15,Cc1ccc(C(=O)NC2CCCC(C)C2C)cc1S(=O)(=O)N1CCCCC1 (stereo not drawn),-0.29%
16,C/C(=N\Nc1nc2ccccc2[nH]1)c1cccs1,4.27%
17,CCOC(=O)/C(C#N)=C\c1c(C)cc(C)c(COC(C)=O)c1C,0.74%
18,Cc1cc(C(C)(C)C)cc(S(=O)(=O)Nc2ccc(C(=O)O)cc2)c1C,1.5%
19,CSc1ccc(/C=C/C(=O)NC23CC4CC(CC(C4)C2)C3)cc1,3.33%
20,Cc1ccc(S(=O)(=O)NCCC(c2ccccc2)c2ccccc2)cc1C(=O)O,0%

row,Structure (SMILES),inhibition
1,NC(=O)c1ncn([C@@H]2O[C@H](C(=O)O)[C@@H](O)[C@H]2O)n1,0.08%
2,COC(=O)C1=C(C)N(Cc2ccc(F)cc2)C(=S)NC1c1cccc(Cl)c1 (stereo not drawn),0%
3,Cc1ccccc1C(CC(=O)c1cccs1)C(C#N)C#N (stereo not drawn),5.15% (active)
4,CN1CCCc2nc(-c3ccccc3)ccc21,-0.16%
5,CCCCN(C(=O)COc1ccc(NC(C)=O)cc1)C1CCS(=O)(=O)C1 (stereo not drawn),-0.22%
6,C[C@@H](CN1C2=NC[C@@H](Cc3ccccc3)N2C[C@H]1Cc1ccc(O)cc1)NC(=O)CCC1CCCCC1,-0.6%
7,CCN(CC)CCn1c(N)c(S(=O)(=O)c2ccccc2)c2nc3ccccc3nc21,0.85%
8,O=C(N/N=C/c1ccc2c(c1)OCO2)c1ccc(Cn2cc([N+](=O)[O-])cn2)o1,6.14% (active)
9,CC(/C=N/NC(=O)c1ccncc1)=C\c1ccco1,4.8% (active)
10,COC(=O)[C@]12C[C@H](CC(=O)NCc3ccccc3)C(=O)N(CCC3=CCCCC3)C1=C[C@H](C(C)(C)C)O[C@@H]2C,0.95%
11,CC(=O)c1ccccc1OCc1ccc(C(=O)c2ccccc2)cc1,0.66%
12,O=c1c(F)cn(C2CCCO2)c(=O)n1Cc1ccccc1Cl (stereo not drawn),0.2%
13,O=C(N/N=C/c1ccc(O)c(O)c1)C1c2ccccc2Oc2ccccc21,0.85%
14,Cc1ccc(/C=N/NC(=S)NC2CCCCC2)o1,4.73% (active)
15,Cc1ccc(NNC(=O)c2cccs2)cc1Cl,-0.8%
16,C/C(=N\NC(=O)COc1c(C)cccc1C)c1cccs1,-0.04%
17,Cc1nc2nc(SCC(=O)Nc3cccc(F)c3)[nH]c2cc1Br,-0.88%
18,CCOc1cc(/C=C2\SC(N3CCCC(C)C3)=NC2=O)ccc1O (stereo not drawn),3.02%
19,CC(N=Cc1nc(-c2ccccc2)oc1O)c1ccccc1 (stereo not drawn),5.77% (active)
20,C(=N/Nc1cc(N2CCOCC2)nc(N2CCOCC2)n1)/c1ccccc1,5.01% (active)

row,Structure (SMILES),inhibition
1,CCOc1cccc(NC(=O)Cn2nc(-c3ccc4c(c3)OCCO4)ccc2=O)c1,-0.18%
2,CN(CCO)c1ccc(/C=N/Nc2nncc3ccccc23)cc1,2.64%
3,CC(C(=O)Nc1ccccc1-c1ccccc1)N1CCOCC1 (stereo not drawn),0.29%
4,Cc1cc(C(=O)N/N=C/c2ccc(O)c([N+](=O)[O-])c2)c(C)n1-c1ccc(F)cc1,4.88% (active)
5,C[C@H](CO)N1C[C@H](C)[C@@H](CN(C)C(=O)Nc2ccccc2F)OCc2cn(nn2)CCCC1=O,-1.47%
6,O=S1(=O)N=C(N(CCO)/N=C/c2ccccc2F)c2ccccc21,5.01% (active)
7,CC(C)(C)OC(=O)N/N=C/c1ccc(C(=O)O)cc1,1.73%
8,COc1cc(/C=N/NC(=O)Nc2ccccc2)ccc1OCCOc1ccccc1C,0.83%
9,CC(C)[C@H]1COCCS(=O)(=O)N1Cc1ccccc1-c1cccc2c1sc1ccccc12,1.34%
10,O=C(COC(=O)CCC(=O)c1cccs1)NCc1ccco1,-1.07%
11,C=CCN=C1NC(c2ccccc2)C(C(=O)OC)=C(C)N1Cc1ccc(C(F)(F)F)cc1 (stereo not drawn),-1.03%
12,Cc1c(Cl)c([N+](=O)[O-])nn1Cc1ccc(C(=O)N/N=C\c2cc(Cl)ccc2O)o1,0.28%
13,Oc1ccc(/C=N/Nc2ccc(C(F)(F)F)cn2)cc1O,7.63% (active)
14,C[C@@H]1ON(C)[C@H]2C[C@H]3c4cc(N5CCOCC5)ccc4CCN3C[C@@H]12,-1.23%
15,O=C(Cc1ccccc1)Nc1cccc(C(=O)N/N=C/c2ccco2)c1,2.33%
16,Cc1cc(N2CCN(C(=O)OC(C)(C)C)C[C@H]2C)ccc1N1CCN(Cc2ccccc2)[C@H](C)C1,-0.82%
17,COC(=O)CN1C(=O)C(O)=C(C(C)=O)C1c1ccc([N+](=O)[O-])cc1 (stereo not drawn),4.6% (active)
18,COc1ccc(/C=C/C(=O)Nc2ccc(C34CC5CC(CC(O)(C5)C3)C4)cc2)cc1OC,2.4%
